Screening results deposited in PubChem by several laboratories.
Most compounds without a hit are left out; they make up all but 3.6% or so of the library.
GDH-TPI counter: GDH-TPI coupled enzyme inhibition counter-screen. inhibition, % at 4.8 µM. hit rate 1.2% among 360,000. GDH-TPI coupled enzyme counterscreen, NADH absorbance. AID 588335; in the data active = inhibition above about 30%;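 also: 0% = DMSO wells and 100% = wells lacking the enzyme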
Mtb betalactam: beta-lactam sensitization of Mtb H37Rv. M. tuberculosis H37Rv growth with meropenem, percent inhibition. inhibition, % at 25 µM. hit rate 0.27% among 330,000; call rule not given here;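 also: growth measured after seven days incubation then overnight dye step; 0% = bacteria only wells and 100% = bacteria with antibiotic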
VHR inh abs: inhibitors of human VHR1 phosphatase (DUSP3); P51452; recombinant VHR phosphatase, pNPP absorbance; inhibition, % at 13.3 µM; hit rate 0.52% among 290,000; AID 1654; in the data active = inhibition above about 50%
Target sequence (P51452 whole entry, looked up): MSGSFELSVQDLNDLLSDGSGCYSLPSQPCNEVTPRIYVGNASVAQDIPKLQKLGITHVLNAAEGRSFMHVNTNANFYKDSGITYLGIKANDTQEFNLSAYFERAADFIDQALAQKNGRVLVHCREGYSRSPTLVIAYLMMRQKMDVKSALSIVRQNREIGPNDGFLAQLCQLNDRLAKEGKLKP
FBA Mtb inh: inhibits M. tuberculosis FBA enzyme; purified M. tuberculosis FBA, fluorescence read-out; AID 588726; inhibition, % at 1 µM; P9WQA3; hit rate 2.3% among 360,000; in the data active = inhibition above about 27%;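 also: 0% = vehicle and 100% = reference inhibitor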
Target sequence (P9WQA3 whole entry, looked up): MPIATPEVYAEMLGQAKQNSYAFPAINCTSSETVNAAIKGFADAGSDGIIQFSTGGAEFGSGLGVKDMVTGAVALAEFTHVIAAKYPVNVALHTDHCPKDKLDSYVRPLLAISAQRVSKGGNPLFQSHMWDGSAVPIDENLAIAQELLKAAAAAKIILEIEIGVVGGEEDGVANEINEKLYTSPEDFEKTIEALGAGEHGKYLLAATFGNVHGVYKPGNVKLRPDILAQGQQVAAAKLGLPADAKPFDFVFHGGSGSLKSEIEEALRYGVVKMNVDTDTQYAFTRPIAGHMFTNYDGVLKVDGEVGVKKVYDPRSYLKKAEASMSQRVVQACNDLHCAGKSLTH
Mtb hypoxia rep: Mtb hypoxia fluorescent reporter inhibition. M. tuberculosis hypoxia-regulated fluorescent reporter, fluorescence. fluorescence inhibition, % (test concentration not listed). hit rate 0.1% among 300,000; in the data active = fluorescence inhibition mostly above about 23%, no sharp cut-off; inactive = mostly below about 17%
* hit, by the source's call; x = not tested or not shown; + = active, no number.

SMILES	GDH-TPI counter	Mtb betalactam	VHR inh abs	FBA Mtb inh	Mtb hypoxia rep
O=C(CSc1nnc(-c2ccccc2Cl)o1)N1CCCC1	-9.6	1.4	56.2*	0.6	16.8
CN(C)C(=O)c1ccc(NC(=O)c2sccc2-c2ccccc2)cc1	4.9	-2.0	56.9*	0.6	4.6
COc1ccc(C2=NN(C(=S)Nc3ccccc3)C(c3ccccc3)C2)cc1 (configuration not stated)	12.1	12.1	5.4	-0.3	5.6
CCN(C(=O)CN1C(=O)S/C(=C\c2ccc(F)cc2)C1=O)C1CCS(=O)(=O)C1 (configuration not stated)	36.2*	-6.8	6.8	-0.8	-0.2
O=C(N/N=C/c1cc([N+](=O)[O-])ccc1O)c1ccc2c(c1)OCCO2	32.2*	68.7	-3.8	1.0	x
CCOc1cc(CN2CCCCCC2)ccc1OC	11.4	-5.7	57.0*	0.4	5.5
O=C1NC2=C(C(=O)c3ccccc32)C(c2ccccc2)N1 (configuration not stated)	1.6	1.1	14.0	-0.5	4.9
O=C(NC1CC1)c1cc2ccccc2o1	-3.9	-9.3	18.7	3.3	4.8
Nc1c(Cl)ncnc1N/N=C/c1ccc(O)cc1	42.2*	-2.5	-7.7	2.0	x
CN(C)/C=C/C(=O)c1ccccc1	49.4*	-1.5	36.7	-7.2	-3.7
CC[C@]12c3[nH]c4cc(-c5ccco5)ccc4c3CCN1C(=O)[C@@H](CC(=O)NCCCOC)C[C@@H]2C(=O)N1CCN(C(=O)C2CC2)CC1	6.4	x	x	26.1	3.8
CCOc1ccc(CN2CCNC(=O)C2CC(=O)NCc2ccccn2)cc1 (configuration not stated)	-6.2	-4.6	53.6*	1.9	12.5
CCOC(=O)C1CCCN(C(=O)c2ccc(C(=O)c3ccccc3)cc2)C1 (configuration not stated)	2.5	-0.8	x	0.5	-0.8
O=C(Nc1ccc(O)c(-c2nc3ccccc3s2)c1)c1cccs1	5.6	1.6	5.4	0.0	0.0
CC1CCCN(C(=O)c2ccc3nc[nH]c3c2)C1 (configuration not stated)	-3.6	-6.3	51.9*	-2.5	1.9
COc1ccc(C(C)=NNC(=O)c2cc(-c3cccnc3)nc3ccccc23)cc1	x	x	x	x	-1.1
CCOC(=O)C1CCCN(c2oc(-c3ccc(OC)cc3)nc2C#N)C1 (configuration not stated)	-1.9	46.6	-5.0	131.8*	-2.8
Oc1c(Cl)cc(Cl)cc1C=Nc1nccs1	x	x	x	x	2.5
COc1ccc(/C(O)=C/C(=O)C(=O)Nc2c(C)n(C)n(-c3ccccc3)c2=O)cc1	34.0*	10.5	2.7	-1.5	x
CCCCCCc1ccc(N2CC(CCCCC)C(CC(=O)NCc3ccccc3)C2=O)cc1 (configuration not stated)	x	x	x	x	7.6
COc1cc(/C=N/NC(=O)c2cc(-c3ccccc3Cl)nc3ccccc23)cc(OC)c1O	38.5*	-8.1	x	-1.9	x
O=C(NCc1nc2ccccc2[nH]1)C1=CC(c2ccc(C(F)(F)F)cc2)CC(OCc2ccc(CO)cc2)O1 (configuration not stated)	x	x	x	x	5.5
CC(C)C[C@H]1CN=C(Nc2ccccc2)N1CCCC1CCCC1	7.8	27.6	55.4*	2.8	x
Cc1cc(C)nc(NS(=O)(=O)c2ccc(NC(=O)c3nn(-c4ccccc4)ccc3=O)cc2)n1	27.5	6.9	1.8	-6.7	20.4
Cn1c(/C=N/NC(=O)c2ccccc2)nc2ccccc21	46.5*	92.6	26.9	8.0	x
SMILES	GDH-TPI counter	Mtb betalactam	VHR inh abs	FBA Mtb inh	Mtb hypoxia rep
CN(C)CCCN(Cc1ccccc1)C(=S)Nc1ccc(OC(F)F)cc1	7.2	-9.2	-4.3	141.5*	18.1
COc1ccc(Nc2cc(C(=O)NCc3ccco3)c3ccccc3n2)cc1	x	2.5	8.4	x	2.4
CCc1nnc(NC(=O)C(NC(=O)c2cccc(S(=O)(=O)N3CCOCC3)c2)C(C)C)s1 (configuration not stated)	x	x	x	x	-1.4
COC(=O)c1ccc(COc2ccc(C=NNc3nc(C)cc(=O)[nH]3)cc2)cc1	x	x	x	x	-8.1
O=C(O)c1ccc(NN=Cc2cn(Cc3ccc(F)cc3)c3ccccc23)cc1	x	x	x	x	5.2
COC(=O)c1ccc(CON=Cc2ccc(OC)cc2OC)cc1	x	x	x	x	13.7
O=C(O)c1ccc(N/N=C/c2cccc(F)c2)cc1	36.6*	16.6	1.9	-4.3	x
CC1CN(C(C)CO)C(=O)c2cccc(NC(=O)C3CC3)c2OC1CN(C)Cc1ccc(Cl)c(Cl)c1 (configuration not stated)	x	x	x	x	2.5
CCOC(=O)c1c(-c2ccc(OC)cc2)cn2ccccc12	3.5	-5.5	9.6	26.1	17.6
O=C(Nc1cccc(-c2nc3cc(Cl)ccc3o2)c1)C1CCCO1 (configuration not stated)	1.6	-2.2	5.0	7.6	2.1
COc1cc(C=NNC(=S)Nc2cccc(C(=O)O)c2)cc(OC)c1OC	x	x	x	x	3.9
Clc1ccc2c(c1)[C@H]1OCC[C@H]1[C@@H](c1ccco1)N2	5.9	0.6	34.7	38.2*	x
CC(C)CNC(=O)CC(=O)NN=Cc1cccs1	x	x	x	x	0.3
COc1ccccc1/C=C/C=Nn1c(-c2cc(C)[nH]n2)n[nH]c1=S	x	x	x	x	-2.0
COc1cc2c(cc1OC)-c1cc3ccc4c(c3c[n+]1CC2)OCO4	35.3*	-1.5	-14.6	-0.6	2.4
CC(C)NC(=O)COc1coc(CN2CCN(Cc3ccccc3)CC2)cc1=O	0.0	-8.7	53.4*	-0.5	2.2
CC1CN(C(C)CO)C(=O)Cc2cc(NC(=O)Nc3cccc4ccccc34)ccc2OC1CN(C)S(C)(=O)=O (configuration not stated)	x	x	x	x	9.4
Cc1ccc(CNC(=O)c2ccccc2SCC(=O)NCC2CCCCC2)cc1	2.6	-1.4	53.8*	-1.4	-3.1
CC1(C)CC(=O)C(C=NCc2ccc3c(c2)OCO3)=C(O)C1	-3.4	2.3	-8.7	-4.2	13.1
CCC1=C(OC(=O)N(CC)CC)N2C(=O)OC(=NCC(=O)OC)[C@]2(Cc2ccccc2)C2C1=CCC1C(=O)N(C)C(=O)C12 (some centres not stated)	x	x	x	x	4.2
Cc1nc(NC(=O)CN2CCN(c3ccccc3F)CC2)sc1C(=O)N(C)C	4.5	0.3	57.0*	3.8	5.9
COc1ccc(CCn2c(=N)c(C(=O)NCC3CCCO3)cc3c(=O)n4ccccc4nc32)cc1OC (configuration not stated)	11.8	-2.6	15.0	-3.7	-6.1
CSc1ccccc1-c1cnc2cccnn12	8.0	x	x	4.0	x
C/C(=N\NS(=O)(=O)c1ccc(C)c([N+](=O)[O-])c1)c1cc2ccccc2o1	40.8*	-11.8	39.2	-3.3	x
COc1ccc([C@H]2CC(=O)C=C(c3cc4ccccc4s3)C2)cc1OC	32.6*	6.6	x	0.4	x
SMILES	GDH-TPI counter	Mtb betalactam	VHR inh abs	FBA Mtb inh	Mtb hypoxia rep
COc1ccc(NS(=O)(=O)c2cccc(C(=O)NN=Cc3cc(Br)c(O)c(Br)c3)c2)cc1	41.0*	3.0	x	0.4	7.5
COC(CC1OC1C(O)C(C)OCc1ccccc1)OC (configuration not stated)	x	x	x	x	4.2
C#CCOCCOCCOCCNc1nc(N2CCOCC2)nc(N2CCN(C(=O)CCCCCCCCCCNC(=O)C(C(C)CC)n3cc(CCCCCN)nn3)CC2)n1 (configuration not stated)	x	x	x	x	18.2
Cc1csc(CN(C)C(=O)C2CCC(=O)N(CCN(C)C)C2)n1 (configuration not stated)	4.3	-1.9	59.8*	-1.7	0.2
CCOC(=O)N1CCC(NC(=S)Nc2ccc3nc(N4CCN(CC)CC4)cc(C)c3c2)CC1	35.4*	0.2	27.4	13.5	1.4
Cc1nc(C)c(C(=O)N/N=C/c2cn(C)c3ccccc23)s1	33.8*	-2.2	14.5	-2.2	x
CCOC(=O)CNC(=O)c1ccc(C)cc1	10.9	2.9	24.3	3.3	x
Cc1cc(C(=O)Nc2cccc3c2OC(CN(C)CC2CC2)C(C)CN(C(C)CO)C3=O)n(C)n1 (configuration not stated)	x	x	x	x	7.5
CC(N)=C(C#N)C(=O)CSc1nc2ccccc2c(=O)n1CCCO	x	x	x	x	5.2
